Assay [1] in a line: resazurin metabolic signal in HepG2 cells – cell-based, resazurin fluorescence, 24 h, PK04 Diversity Set, profiling panel (AID 1172). Also: test concentration not given here. To be noted: HepG2 viability, higher = more signal. (In general: The colour change of resazurin is a common sign of viable cells or microbes.)
Assay [2] in a line: budding yeast growth changes without added modifier – OD600, strain BY4716, 24 h, basal condition, primary screen (AID 1173). To be noted: S. cerevisiae BY4716 growth, OD600, 24 h; higher = more signal, called active from +8 up or from −8 down.
Assay [3] can be described thus: viability profiling in MM1S myeloma cells – cell-based, resazurin fluorescence, basal, 24 h, PK04 Diversity Set, profiling panel (AID 1174).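 Also: MM1S multiple myeloma cell line; test concentration not given here.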 Conditions: higher = more signal, called active from +8 up or from −8 down.
The target in assay [4] is Dihydroorotate dehydrogenase (quinone), mitochondrial (Plasmodium falciparum (isolate 3D7)) (UniProt Q08210). Kind of assay: inhibition of P. falciparum DHODH – biochemical, C-terminal His tag, absorbance 600 nm, primary screen (AID 1175).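 Also: recombinant parasite enzyme with a five histidine tag at its C terminus; test concentration not given here.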 To be noted: PfDHODH enzyme, DCIP absorbance 600 nm; higher = more signal, called active from +8 up or from −8 down.
Dihydroorotate dehydrogenase (quinone), mitochondrial (Plasmodium falciparum (isolate 3D7)), sequence (Q08210 whole entry, looked up): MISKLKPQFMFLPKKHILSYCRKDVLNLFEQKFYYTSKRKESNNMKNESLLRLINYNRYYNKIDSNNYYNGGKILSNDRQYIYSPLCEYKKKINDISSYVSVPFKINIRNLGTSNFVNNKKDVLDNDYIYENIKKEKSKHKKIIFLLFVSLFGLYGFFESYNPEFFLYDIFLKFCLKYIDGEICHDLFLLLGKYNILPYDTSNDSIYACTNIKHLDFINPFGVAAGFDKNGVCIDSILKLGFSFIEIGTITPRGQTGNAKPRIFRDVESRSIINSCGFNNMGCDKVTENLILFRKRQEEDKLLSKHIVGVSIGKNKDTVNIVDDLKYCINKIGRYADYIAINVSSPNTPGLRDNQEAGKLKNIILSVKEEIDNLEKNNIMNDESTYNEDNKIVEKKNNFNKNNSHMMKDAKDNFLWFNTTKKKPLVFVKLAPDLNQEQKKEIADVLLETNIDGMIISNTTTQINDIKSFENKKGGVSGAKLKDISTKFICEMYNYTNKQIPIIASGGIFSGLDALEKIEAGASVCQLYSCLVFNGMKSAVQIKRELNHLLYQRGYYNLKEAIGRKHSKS
Assay [5] in a line: inhibition of PAO1 biofilm formation – strain PAO1, LB-PBS medium, absorbance 600 nm, primary screen (AID 1176). Also: test concentration not given here. To be noted: P. aeruginosa PAO1 growth/biofilm, A600, 12 h; higher = more signal.
The nature of assay [6]: growth modulation of vineyard yeast isolate – strain RM11-1a, OD600, basal, 24 h, primary screen (AID 1177).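 Also: cultures grown under basal conditions with no added stressor; test concentration not given here.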 Conditions: S. cerevisiae RM11-1a growth, OD600, 24 h; higher = more signal, called active from +8 up or from −8 down.
The nature of assay [7]: growth of efflux-deficient E. coli DRC39 – strain DRC39, OD650, 24 h, E. coli filamentation inducers, primary screen (AID 1178).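 Also: growth measured as culture turbidity by optical density at 650 nm; test concentration not given here.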 To be noted: E. coli DRC39 acrAB, higher = more signal, called active from +8 up or from −8 down.
A short description of assay [8]: growth of efflux-deficient E. coli DRC39 – strain DRC39, OD650, 48 h, E. coli filamentation inducers, primary screen (AID 1179).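 Also: screen aims at cell division blockers that make cells filament.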 Conditions: E. coli DRC39 delta-acrAB growth, higher = more signal, called active from +8 up or from −8 down.
Assay [9] is described as follows: viability profiling in RPMI8226 myeloma cells – cell-based, resazurin fluorescence, basal, 24 h, PK04 Diversity Set, profiling panel (AID 1180).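 Also: RPMI8826 multiple myeloma cell line at 5000 cells per well; test concentration not given here.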 To be noted: higher = more signal.
Assay [10] concerns the target E3 ubiquitin-protein ligase XIAP (Homo sapiens) (UniProt P98170). Kind of assay: small molecules binding XIAP protein – biophysical, small-molecule microarray, fluorescence 635 nm, primary screen (AID 1181).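 Also: score merges 667 nm emission and signal to noise over triplicate slides.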 Conditions: higher = more signal.

SMILES strings stand for the structures. Active and inactive are the calls of the source. Unless noted, no rule for the calls is given here.

E3 ubiquitin-protein ligase XIAP (Homo sapiens), sequence (P98170 whole entry, looked up): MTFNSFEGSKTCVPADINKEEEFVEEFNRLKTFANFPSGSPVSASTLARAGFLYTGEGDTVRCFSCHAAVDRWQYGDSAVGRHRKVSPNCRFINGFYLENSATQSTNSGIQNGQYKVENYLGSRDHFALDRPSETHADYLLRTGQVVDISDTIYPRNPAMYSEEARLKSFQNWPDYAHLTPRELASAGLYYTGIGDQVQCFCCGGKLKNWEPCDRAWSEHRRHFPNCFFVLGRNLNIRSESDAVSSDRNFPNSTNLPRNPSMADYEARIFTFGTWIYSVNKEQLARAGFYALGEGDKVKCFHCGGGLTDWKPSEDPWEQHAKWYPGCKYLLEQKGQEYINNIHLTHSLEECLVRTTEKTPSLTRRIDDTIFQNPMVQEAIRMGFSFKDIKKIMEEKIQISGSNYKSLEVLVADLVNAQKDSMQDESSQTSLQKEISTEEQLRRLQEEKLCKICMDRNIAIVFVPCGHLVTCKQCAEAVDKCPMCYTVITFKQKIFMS

Turning to `CC(C)(C)N1C(=O)[C@H]2[C@H]3[C@H](O)[C@H](O)CC(=O)[C@H]3CC[C@H]2C1=O`, the z-score in [1] was -0.915; in assay [2] it was -0.573 (inactive); in assay [3] it was 0.319 (inactive); in [5], -0.908 (inactive); in assay [6] it was 0.143 (inactive); in assay [7], -0.403 (inactive). Moreover, the z-score was -0.738 (inactive) in assay [8] and -0.383 in [9]. Also, the composite z-score in [4] is 0.236 (inactive); in [10], -0.0378.
As for `O=C(NN=C1C[C@@H](O)[C@@H](O)[C@@H]2[C@@H]3C(=O)N(C4CCCCC4)C(=O)[C@@H]3CC[C@@H]12)OCc1ccccc1`, the z-score in [1] was -0.141; in [2], -0.922 (inactive); in [3] it was -0.0864 (inactive); in [5], -0.814 (inactive); in assay [6] it was 0.0487 (inactive); in [7], 0.193 (inactive). The z-score was 0.332 (inactive) in [8] and -0.678 in assay [9]. Moreover, the composite z-score in [4] is -0.223 (inactive); in [10] it was -0.505.
Consider `CCCNC(=O)OC[C@H]1O[C@H](CCON=C(C)C)C=C[C@@H]1Oc1ccc(OC)cc1`, for which the z-score in [1] is -0.131; in [2] it was -2.44 (inactive); in assay [3] it was -0.112 (inactive); in assay [5] it was 0.736 (inactive); in assay [6] it was -0.0159 (inactive); in [7] it was 0.675 (inactive). For the same compound, the z-score in assay [8] was -1.4 (inactive); in assay [9], -0.331. Moreover, the figures for the composite z-score in [4] and in [10] were -0.411 (inactive) and -0.0859, respectively.
With `CC(C)CON=C1C[C@@H](O)[C@@H](O)[C@@H]2[C@@H]3C(=O)N(C[C@@H]4CCCO4)C(=O)[C@@H]3CC[C@@H]12`, the z-score in assay [1] is -0.192; in assay [2], 0.526 (inactive); in assay [3], 0.22 (inactive); in assay [5], 0.152 (inactive); in assay [6] it was -0.541 (inactive); in [7], 0.276 (inactive). In addition, the values for the z-score in assay [8] and in [9] were 0.663 (inactive) and 1.15, respectively. In addition, the composite z-score in [4] was -0.223 (inactive); in assay [10] it was -0.266.
Turning to `COC(=O)CC=C[C@@H](C)[C@@H](C=NO[C@H](C)c1cn([C@H](CO)Cc2ccccc2)nn1)NS(=O)(=O)c1ccc(C)cc1`, the z-score in assay [1] was -0.891; in assay [2], -1.17 (inactive); in assay [3], -0.81 (inactive); in assay [5] it was 0.0282 (inactive); in [6], -0.476 (inactive); in assay [7] it was 0.0146 (inactive). In addition, the z-score was -0.0853 (inactive) in [8] and 0.108 in [9]. In addition, the composite z-score in assay [4] is 0.0463 (inactive); in assay [10] it was -0.206.
For the compound `CSCC[C@@H]1NC(=O)CC=C[C@@H](C)COC(=O)[C@@H](C)COC1=O`, the z-score in assay [1] is 0.414; in assay [2] it was -0.739 (inactive); in [3], 0.574 (inactive); in assay [5], -0.708 (inactive); in assay [6], -0.24 (inactive); in assay [7], 0.422 (inactive). Moreover, the z-score in assay [8] was -0.962 (inactive); in [9], 0.249. Also, the values for the composite z-score in assay [4] and in [10] were 0.0037 (inactive) and -0.0525, respectively.
Regarding `COC(=O)CC=C[C@@H](C)[C@@H](C=NOC[C@H]1O[C@H](c2ccccc2)C=C[C@@H]1Oc1ccc(OC)cc1)OC`, the z-score in assay [1] was 0.167; in assay [2], 0.805 (inactive); in assay [3], 0.0784 (inactive); in [5], 0.335 (inactive); in assay [6], 0.065 (inactive); in assay [7], 0.0177 (inactive). Moreover, the z-score in assay [8] was -0.0331 (inactive); in [9] it was 0.264. Moreover, the composite z-score was 0.388 (inactive) in assay [4] and 0.127 in [10].
For the compound `COc1ccc(COC(=O)NN=C2C[C@@H](O)[C@@H](O)[C@@H]3[C@@H]4C(=O)N(c5cccc(Oc6ccccc6)c5)C(=O)[C@@H]4CC[C@@H]23)cc1`, the z-score in assay [1] was 0.702; in assay [2], 0.968 (inactive); in assay [3], 0.106 (inactive); in [5] it was -0.282 (inactive); in [6], 1.65 (inactive); in [7], -0.401 (inactive). In addition, the values for the z-score in assay [8] and in assay [9] were -0.587 (inactive) and 0.45, respectively. Further, the composite z-score in [4] is 0.861 (inactive); in [10], -0.22.
In the case of `CCN1C(=O)[C@H]2[C@H]3[C@H](O)[C@H](O)CC(=NNC(=O)OCc4ccc(OC)cc4)[C@@H]3CC[C@H]2C1=O`, the z-score in assay [1] is -0.295; in assay [2], 0.303 (inactive); in assay [3], -0.938 (inactive); in assay [5] it was -0.708 (inactive); in [6] it was -1.33 (inactive); in assay [7], -0.154 (inactive). Moreover, the z-score in [8] is -0.0457 (inactive); in [9], -0.381. The composite z-score in assay [4] was -0.367 (inactive); in assay [10], -0.0416.
Turning to `COc1ccc(O[C@H]2C=C[C@@H](c3ccccc3)O[C@@H]2COC(=O)CCC(C)=NOC[C@@H](O)[C@H]2O[C@@H]3OC(C)(C)O[C@@H]3[C@H]2O)cc1`, the z-score in assay [1] is 0.0784; in assay [2] it was -0.727 (inactive); in [3], 0.0383 (inactive); in [5] it was -0.348 (inactive); in assay [6] it was 0.28 (inactive); in assay [7] it was 1.18 (inactive). The z-score in [8] was -1.02 (inactive); in assay [9], 1.04. Also, the composite z-score in assay [4] was -1.15 (inactive); in [10], -0.0559.
`CC(C)=CCCC(C)=CCON=C1C[C@@H](O)[C@@H](O)[C@@H]2[C@@H]3C(=O)N(Cc4ccccc4)C(=O)[C@@H]3CC[C@@H]12`: the z-score is 1.42 in assay [1]; -0.404 (inactive) in assay [2]; 0.772 (inactive) in [3]; -0.143 (inactive) in assay [5]; 0.581 (inactive) in assay [6]; 0.593 (inactive) in assay [7]. Moreover, the z-score in [8] was 1.01 (inactive); in assay [9] it was 0.97. Also, the composite z-score was 0.317 (inactive) in [4] and -0.121 in [10].
`COC(=O)[C@H]1O[C@@H](c2c(OC)c(OC)c(C)c(OC)c2OC)[C@H](C)[C@@H](O)[C@H]1C`: the z-score in assay [1] is -0.617; in assay [2] it was -0.615 (inactive); in assay [3], -1.76 (inactive); in assay [5], 0.417 (inactive); in assay [6] it was 0.275 (inactive); in [7], 0.968 (inactive). In addition, the z-score in assay [8] was 0.926 (inactive); in assay [9] it was -0.456. For the same compound, the composite z-score in assay [4] is -0.0757 (inactive); in assay [10], -0.13.
As to `Cn1c(=O)n2n(c1=O)[C@H]1[C@H](O)[C@@H]3O[C@@H]3C(=NOCc3ccccc3)[C@H]1CC2`, the z-score in assay [1] was 0.0287; in assay [2], 0.0108 (inactive); in assay [3] it was -0.189 (inactive); in assay [5], -0.0242 (inactive); in [6] it was -0.186 (inactive); in assay [7], -0.289 (inactive). Further, the z-score is -0.265 (inactive) in assay [8] and -0.336 in assay [9]. The composite z-score in [4] was -1.08 (inactive); in [10], -0.222.

These data come from PubChem BioAssay.
